The text below walks through data of ChEMBL document CHEMBL1157539, “Thousands of chemical starting points for antimalarial lead identification” (Nature, 2010).

Format in all cases: functional
Experiment [1] relates to Plasmodium falciparum. In words: GSK_TCMDC: Inhibition of Plasmodium falciparum 3D7 in whole red blood cells, using parasite LDH activity as an index of growth. Test compounds present at 2uM.
Experiment [2] concerns Plasmodium falciparum. Briefly: GSK_TCMDC: Inhibition of Plasmodium falciparum Dd2 in whole red blood cells, using parasite LDH activity as an index of growth. Test compounds present at 2uM.
The test system of another experiment is HepG2. Briefly: GSK_TCMDC: Percent inhibition of human HepG2 cell line. Test compounds present at 10uM.

With `O=C(Nc1ccc(-c2nc3ccccc3[nH]2)cc1)c1cnc(Cl)c(Cl)c1`, the figures for the Inhibition in the experiment with Plasmodium falciparum [1], in the experiment on Plasmodium falciparum [2] and with HepG2 were 100%, 95% and 11%, respectively.

Consider `Cc1cccc2nc(-c3cccc(-c4cccc(NC(=O)C5CC(=O)Nc6ccccc65)c4)c3)[nH]c12` (stereo not given), for which the values for the Inhibition with Plasmodium falciparum [1], in the experiment with Plasmodium falciparum [2] and in the experiment on HepG2 were 85%, 25% and 13%, respectively.

For `COc1ccccc1CNC(=O)c1nn(-c2ccc(Cl)cc2)c(=O)c2ccccc12`, the Inhibition – broadly, how much of the control response was suppressed – came out at 100% with Plasmodium falciparum [1], 80% in the experiment with Plasmodium falciparum [2] and 0% in the experiment on HepG2.

Regarding `CCc1c(C)nc(-n2nc(C)cc2NC(=O)C2c3ccccc3Oc3ccccc32)[nH]c1=O`, the Inhibition came to 89% with Plasmodium falciparum [1], 80% in the experiment with Plasmodium falciparum [2] and 37% in the experiment with HepG2.

Regarding `Cc1ccc(N2CCc3c(-c4cc5cccnc5nc4C)cc(C)nc32)c(Cl)c1.O=C(O)C(F)(F)F`, the Inhibition in the experiment with Plasmodium falciparum [1] is reported as 96%; with Plasmodium falciparum [2], 90%; in the experiment with HepG2 it was 0%.

`Oc1ccc(CN2CCC(N3CCN(CCc4ccccc4)CC3)C(O)C2)cc1Cl` (stereo not given): the Inhibition with Plasmodium falciparum [1] is reported as 100%; with Plasmodium falciparum [2] it was 77%; with HepG2 it was 0%.

Take `COc1cc2c(Nc3cccc(NC(=O)c4ccccc4)c3)ncnc2cc1OCCCN1CCOCC1`: the Inhibition is listed as 100% with Plasmodium falciparum [1], 100% with Plasmodium falciparum [2] and 0% in the experiment on HepG2.

With `COc1cc2[nH]c(-c3ccc(O)cc3)c(C)c(=O)c2c(OC)c1OC`, the results for the Inhibition in the experiment with Plasmodium falciparum [1], in the experiment with Plasmodium falciparum [2] and in the experiment on HepG2 were 100%, 94% and 1%, respectively.

Consider `CN(C)C=Nc1ccc(OCCCCCCOc2ccc(N=CN(C)C)cc2)cc1.Cc1ccc(S(=O)(=O)O)cc1`, for which the Inhibition in the experiment on Plasmodium falciparum [1] came out at 100%; in the experiment with Plasmodium falciparum [2], 94%; in the experiment with HepG2, 26%.

As for `COc1cc(Nc2nccc(NCC(O)c3ccc(C(F)(F)F)cc3)n2)cc(OC)c1OC` (stereo not given), the Inhibition is given as 91% with Plasmodium falciparum [1], 14% in the experiment with Plasmodium falciparum [2] and 45% in the experiment with HepG2.

For `C=CCN1C(=O)CN(S(=O)(=O)c2ccc(-n3nc(C)cc3C)cc2)C1=S`, the Inhibition in the experiment with Plasmodium falciparum [1] is 93%; in the experiment with Plasmodium falciparum [2] it was 0%; in the experiment with HepG2, 5%.

Regarding `c1cncc(-c2cc(N3CCCCC3)nc(-c3ccncc3)n2)c1`, the Inhibition is 99% in the experiment on Plasmodium falciparum [1], 46% in the experiment on Plasmodium falciparum [2] and 18% in the experiment with HepG2.

Take `O=C(Nc1ccc(CN2CCN(S(=O)(=O)c3ccc(Cl)s3)CC2)cc1)c1cccs1.O=C(O)C(F)(F)F`: the Inhibition with Plasmodium falciparum [1] is given as 92%; with Plasmodium falciparum [2], 87%; in the experiment with HepG2, 14%.

Consider `Fc1ccc2nc(Nc3nc(-c4ccccn4)cs3)sc2c1`, for which the Inhibition is reported as 100% with Plasmodium falciparum [1], 100% with Plasmodium falciparum [2] and 42% in the experiment on HepG2.

`CCc1cn2c3c(cc(C(=O)N[C@@H](Cc4cccc(F)c4)[C@H](O)CNC4CCCCC4)cc13)N(C)S(=O)(=O)CC2.O=CO`: the Inhibition is 99% with Plasmodium falciparum [1], 99% with Plasmodium falciparum [2] and 5% in the experiment with HepG2.

In the case of `COc1cc(C(=O)N2N=C(c3c(-c4ccccc4)c4cc(Br)ccc4[nH]c3=O)CC2c2cccc([N+](=O)[O-])c2)cc(OC)c1OC` (stereo not given), the Inhibition in the experiment with Plasmodium falciparum [1] is on record as 93%; with Plasmodium falciparum [2] it was 95%; with HepG2 it was 1%.

As for `O=C(/C=C/c1ccc(Cl)c(Cl)c1)NCCCCCN1CCCN(C(=O)Nc2ccc(Cl)c(C(F)(F)F)c2)CC1`, the Inhibition stood at 100% in the experiment with Plasmodium falciparum [1], 16% with Plasmodium falciparum [2] and 35% with HepG2.

With `O=C(Nc1ccc(Cn2ncc(N3CCCNCC3)c(Cl)c2=O)cc1)Nc1cccc(Oc2ccccc2)c1.O=C(O)C(F)(F)F`, the Inhibition with Plasmodium falciparum [1] worked out at 81%; in the experiment on Plasmodium falciparum [2], 41%; in the experiment on HepG2, 8%.

Turning to `Cc1cccc(-n2c(Nc3ccc(C)c(Cl)c3)nc3ccc(S(=O)(=O)NC(C)C(C)C)cc32)c1` (stereo not given), the Inhibition in the experiment with Plasmodium falciparum [1] worked out at 97%; in the experiment on Plasmodium falciparum [2], 97%; with HepG2 it was 0%.

Turning to `Cc1cc2nc(-c3ccc(SCC(=O)Nc4ccc5c(c4)OCCO5)nc3)[nH]c2cc1C`, the Inhibition with Plasmodium falciparum [1] is 85%; in the experiment with Plasmodium falciparum [2] it was 6%; in the experiment on HepG2, 17%.

Regarding `CC1CCC(NCc2ccc3c(CNC4CCC(C)CC4)c(O)ccc3c2O)CC1.Cl` (stereo not given), the Inhibition was 100% in the experiment on Plasmodium falciparum [1], 99% with Plasmodium falciparum [2] and 4% in the experiment with HepG2.

Regarding `O=C(O)C(F)(F)F.c1cc(-c2ccc(CN3CCN(c4ccncc4)CC3)cc2)cc(-c2nc3ccccc3[nH]2)c1`, the Inhibition in the experiment on Plasmodium falciparum [1] came out at 100%; in the experiment with Plasmodium falciparum [2] it was 100%; in the experiment on HepG2 it was 61%.

For the compound `COc1ccc(Nc2nc(NN=Cc3cc(Br)c(O)cc3O)nc(Nc3ccc([N+](=O)[O-])cc3)n2)cc1`, the Inhibition in the experiment on Plasmodium falciparum [1] is listed as 97%; with Plasmodium falciparum [2], 23%; in the experiment with HepG2, 30%.

As to `Cc1cc(=NN=Cc2cccc(Cl)c2)c2ccc(F)cc2[nH]1`, the Inhibition in the experiment on Plasmodium falciparum [1] was 100%; in the experiment with Plasmodium falciparum [2], 98%; with HepG2, 0%.

Turning to `CCCCCCOc1ccc(C(=O)NCCC2CCN(CCCCCNC(=O)C=Cc3ccc(Cl)c(Cl)c3)CC2)cc1`, the Inhibition came to 99% in the experiment with Plasmodium falciparum [1], 10% in the experiment on Plasmodium falciparum [2] and 13% with HepG2.

In the case of `O=C(/C=C/c1ccc(Cl)c(Cl)c1)NCCCCCN1CCC(CCNC(=O)/C=C/c2ccccc2F)CC1`, the Inhibition in the experiment with Plasmodium falciparum [1] is recorded as 94%; with Plasmodium falciparum [2], 1%; in the experiment on HepG2 it was 47%.

For the compound `CCOC(=O)c1ccc(NC(=O)Nc2cccc(-c3cccc(-c4nc5cc(F)ccc5[nH]4)c3)c2)cc1`, the Inhibition with Plasmodium falciparum [1] is given as 100%; with Plasmodium falciparum [2] it was 100%; in the experiment with HepG2, 85%.

Take `Cc1ccc(Cn2ncc(N3CCCNCC3)c(Cl)c2=O)cc1NC(=O)Nc1ccc(-c2ccccc2)cc1`: the Inhibition stood at 100% in the experiment on Plasmodium falciparum [1], 38% in the experiment with Plasmodium falciparum [2] and 55% with HepG2.

Take `COc1ccc(NC(=O)/C=C/c2ccc(Cl)c(Cl)c2)cc1N1CCN(C)CC1`: the Inhibition is given as 90% in the experiment on Plasmodium falciparum [1], 20% in the experiment on Plasmodium falciparum [2] and 23% in the experiment with HepG2.

Take `COc1ccc(CN(C)CCCSc2ccc(NC(=O)c3cccc4c(=O)cc(-c5ccccc5)[nH]c34)cc2)cc1OC`: the values for the Inhibition with Plasmodium falciparum [1], in the experiment with Plasmodium falciparum [2] and in the experiment on HepG2 were 93%, 94% and 15%, respectively.

For the compound `N#Cc1ccc(C(=O)Nc2ccc(-c3cccc(CN4CCCC4)c3)cc2)cc1.O=C(O)C(F)(F)F`, the Inhibition with Plasmodium falciparum [1] was 89%; with Plasmodium falciparum [2], 1%; in the experiment with HepG2, 17%.

As to `COc1nc2c(CCN3CCC(NCc4ccc5c(c4)NC(=O)CO5)CC3)c(Cl)cnc2cc1F.Cl`, the Inhibition in the experiment with Plasmodium falciparum [1] is given as 99%; with Plasmodium falciparum [2], 21%; in the experiment with HepG2 it was 15%.

For the compound `CCc1cn2c3c(cc(C(=O)N[C@@H](Cc4cc(F)cc(F)c4)[C@H](O)CNC4CCOCC4)cc13)N(C)S(=O)(=O)CC2.O=CO`, the figures for the Inhibition with Plasmodium falciparum [1], with Plasmodium falciparum [2] and with HepG2 were 98%, 98% and 1%, respectively.

Regarding `Cl.O=c1cc(NCCCNCc2ccc(Cl)c(Cl)c2)[nH]c2ccc(C(F)(F)F)cc12`, the Inhibition in the experiment on Plasmodium falciparum [1] is listed as 100%; with Plasmodium falciparum [2] it was 68%; in the experiment with HepG2, 10%.

As to `Fc1cc(Cl)ccc1Nc1ccnc2cc(-c3ccc(CN4CCSCC4)o3)ccc12`, the Inhibition in the experiment on Plasmodium falciparum [1] turned out to be 100%; in the experiment with Plasmodium falciparum [2], 99%; with HepG2, 17%.

With `O=C(NCCCCCN1CCC(c2c[nH]c3ccccc23)CC1)Nc1cccc(Br)c1`, the values for the Inhibition with Plasmodium falciparum [1], in the experiment with Plasmodium falciparum [2] and in the experiment with HepG2 were 84%, 0% and 39%, respectively.

On to `CCOc1ccc2[nH]c(-c3ccccc3)cc(=NN=Cc3ccncc3)c2c1`, for which the Inhibition in the experiment with Plasmodium falciparum [1] came to 100%; with Plasmodium falciparum [2] it was 100%; with HepG2, 19%.

On to `CC(CN1CCN(C)CC1)C(=O)Nc1ccc(-c2ccc(-c3nc4ccccc4[nH]3)s2)cc1` (stereo not given), for which the Inhibition with Plasmodium falciparum [1] is 100%; with Plasmodium falciparum [2] it was 79%; in the experiment with HepG2, 5%.

Consider `Cc1ccc(C(=O)Nc2cc(S(=O)(=O)N3CCCC3)ccc2OCC(F)(F)F)cc1`, for which the Inhibition in the experiment with Plasmodium falciparum [1] is reported as 93%; in the experiment on Plasmodium falciparum [2] it was 3%; in the experiment on HepG2 it was 0%.

As for `O=C(Nc1ccc(OC2CCN(Cc3ccccc3)CC2)c(Cl)c1)c1ccc(F)cc1.O=C(O)C(F)(F)F`, the Inhibition is recorded as 94% in the experiment with Plasmodium falciparum [1], 92% in the experiment with Plasmodium falciparum [2] and 30% in the experiment on HepG2.

For `CCCCN(CCCC)CCOc1cc2c(cc1OC)CCN2C(=O)/C=C/c1ccccc1Cl.Cl`, the Inhibition in the experiment with Plasmodium falciparum [1] stood at 87%; with Plasmodium falciparum [2] it was 31%; with HepG2, 13%.

Regarding `CCCCCCCN1CC[C@@H](CCCc2ccnc3ccc(OCCN4CCNCC4)cc23)[C@@H](CC)C1.Cl`, the Inhibition is 100% in the experiment on Plasmodium falciparum [1], 98% with Plasmodium falciparum [2] and 82% with HepG2.

Turning to `CN1CCN(c2ccnc3ccc(NC(=O)Nc4ccc(Br)cc4)cc23)CC1`, the figures for the Inhibition with Plasmodium falciparum [1], with Plasmodium falciparum [2] and with HepG2 were 100%, 99% and 12%, respectively.

On to `COc1ccc(CC(=O)NC(CCN2CCC3(CC2)CN(S(C)(=O)=O)c2ccccc23)c2ccc(Cl)c(Cl)c2)cc1OC` (stereo not given), for which the Inhibition in the experiment with Plasmodium falciparum [1] was 92%; with Plasmodium falciparum [2], 77%; in the experiment with HepG2 it was 10%.

As to `CCCC(=O)NC(NC(=S)Nc1ccc([N+](=O)[O-])cc1)C(Cl)(Cl)Cl` (stereo not given), the Inhibition in the experiment with Plasmodium falciparum [1] came to 93%; in the experiment on Plasmodium falciparum [2] it was 14%; with HepG2, 10%.

As to `CC(=O)N(C)c1cccc(C(=O)Nc2ccc(-c3cccc(-c4nc5cc(C(F)(F)F)ccc5[nH]4)c3)cc2)c1`, the values for the Inhibition in the experiment on Plasmodium falciparum [1], in the experiment on Plasmodium falciparum [2] and with HepG2 were 94%, 10% and 79%, respectively.

With `COc1ccccc1NC(=O)Nc1ccc(-c2cccc(-c3nc4ccccc4[nH]3)c2)cc1`, the figures for the Inhibition with Plasmodium falciparum [1], in the experiment on Plasmodium falciparum [2] and in the experiment on HepG2 were 100%, 25% and 42%, respectively.

As to `Cl.N=C(N)Nc1nccc(NCc2ccccc2)n1`, the values for the Inhibition in the experiment on Plasmodium falciparum [1], with Plasmodium falciparum [2] and in the experiment with HepG2 were 88%, 48% and 95%, respectively.

As to `Br.c1cc(C2=NC3CCCCC3N2)ccc1OCCCCCOc1ccc(C2=NC3CCCCC3N2)cc1` (stereo not given), the Inhibition was found to be 100% in the experiment on Plasmodium falciparum [1], 23% in the experiment on Plasmodium falciparum [2] and 80% with HepG2.

`Cl.Cn1cnc(-c2ccc3c(c2)CCN(CCC2CCC(NC(=O)/C=C/c4ccc(F)cc4)CC2)CC3)c1` (stereo not given): the results for the Inhibition in the experiment on Plasmodium falciparum [1], in the experiment on Plasmodium falciparum [2] and in the experiment on HepG2 were 90%, 18% and 26%, respectively.
